Bioassay records from PubChem.
Most compounds without a hit are left out; they make up all but 6.8% or so of the library.
MCF10A rereplic = A quantitative high throughput screen for small molecules that induce DNA re-replication in MCF 10a normal breast cells; MCF 10A DNA re-replication, Hoechst nuclear intensity, 48 h; Potency, µM (series often up to 46.1 µM), inactives show at the top dose activity, positive = re-replication, usual class: activators; 350,000 compounds, 2.9% hits; AID 624296, 2012; also: % of control where 0% means no effect; nearly all actives have a fitted effect of over 50% in size
KB-V1 MDR tox = qHTS assay for MDR1-selective chemotherapeutics: Primary screen using the drug-selected MDR subline cells KB-V1; Potency, µM (series often up to 46.1 µM), usual class: cytotoxic; 400,000 compounds, 3.4% hits; KB-V1 MDR cells viability, CellTiter-Glo, 72 h; also: % is scaled to controls: 0 for no effect and ±100 for the full control effect; nearly all actives have a fitted effect of over 60% in size
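qHTS viability screen in drug-selected KB-V1 MDR cells: 72 h compound treatment at 37 degrees C, ATP luminescence end point.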
TSG101-PTAP inh = qHTS Assay for Iinhibitors of HIV-1 Budding by Blocking the Interaction of PTAP/TSG101; Tumor susceptibility gene 101 protein (Homo sapiens), Q99816; Fluorescence polarization, FITC-PTAP peptide / Tsg101 binding; Potency, µM (doses to about 115 µM), without a hit: at the highest dose activity change, negative = inhibition, most hits filed as inhibitors; 340,000 tested, under 10 active; active = well fitted inhibition curve with a large enough effect in the main read-out, with a control signal flat, not every such curve was filed as active; inconclusive = small, poorly fitted or top-dose-only effect, or effect the other way, or a change in a side signal; inactive = no such curve, though single readings can be large or run the other way; also: % of control where 0% means no effect
Target sequence (Q99816 whole entry, looked up): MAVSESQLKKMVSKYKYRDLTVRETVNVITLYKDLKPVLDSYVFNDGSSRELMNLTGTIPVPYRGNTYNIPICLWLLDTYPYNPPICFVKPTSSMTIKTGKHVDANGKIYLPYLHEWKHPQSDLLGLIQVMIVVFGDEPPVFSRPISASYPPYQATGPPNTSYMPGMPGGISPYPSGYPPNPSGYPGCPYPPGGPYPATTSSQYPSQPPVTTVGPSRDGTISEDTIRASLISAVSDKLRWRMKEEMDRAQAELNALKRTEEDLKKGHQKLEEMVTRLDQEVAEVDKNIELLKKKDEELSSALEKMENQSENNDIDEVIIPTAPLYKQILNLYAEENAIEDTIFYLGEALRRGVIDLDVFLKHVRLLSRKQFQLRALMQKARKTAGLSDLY
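Compounds were pin-transferred onto Tsg101 binding domain (10 uM final) in HEPES pH 7.5 buffer, then FITC-PTAP peptide was added at 50 nM final. After 20 min at RT, polarization reported peptide displacement across a qHTS concentration series.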
PINK1 expr mod = A Quantitative High throughput Screen to Identify Chemical Modulators of PINK1 Expression; PINK1 immunofluorescence, high-content cytometry, 24 h; Potency, µM (titrated, usually from 76.6 µM), without a hit: top-dose activation (PINK1 increase), usual class: activators; 410,000 compounds, 0.2% hits; AID 624263, 2012; active = well fitted activation curve with a large enough effect; inconclusive = small, poorly fitted or top-dose-only effect; cell line not stated here; also: % of control where 0% means no effect; nearly all actives have a fitted effect of over 65% in size
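Fluorescence from anti-PINK1 antibody, together with nuclear and cell stains, was scanned on a laser-scanning cytometer. Before staining, stable-line cells were incubated 24 hours with compounds at 5 concentrations; primary antibody 12 h at 10 degrees C.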
KB-3-1 cytotox = qHTS assay for MDR1-selective chemotherapeutics: Primary screen using the parental adenocarcinoma cell KB-3-1 | Potency, µM (top dose mostly 46.1 µM), actives largely listed as cytotoxic | KB-3-1 viability, CellTiter-Glo ATP luminescence, 72 h | 400,000 compounds, 1.4% hits | AID 1347075, 2019; also: % is scaled to controls: 0 for no effect and ±100 for the full control effect; nearly all actives have a fitted effect of over 60% in size
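Screening of KB-3-1 cells (DMEM, 10% FBS, phenol-red free) ran from lowest to highest compound concentration; after 72 h at 37 °C viability was read luminescently and curves fitted.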
SW480 rerep = A quantitative high throughput screen for small molecules that induce DNA re-replication in SW480 colon adenocarcinoma cells. 340,000 compounds, 1.8% hits. AID 624297, 2012. Potency, µM (top dose mostly 46.1 µM), for inactives: at the highest dose re-replication activation, hits mostly activators. SW480 DNA re-replication, Hoechst DNA content imaging, 48 h; also: % of control where 0% means no effect; nearly all actives have a fitted effect of over 55% in size
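Quantitative HTS format with DMSO vehicle controls; 48 hr drug incubation at 37 C, then 40 min Hoechst staining and scanning imager measurement at 405 nm excitation.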
An asterisk follows results filed as active; [ ] = remark or other dose. Unless noted, calls follow the shape of the dose curve; as a rule, active = well fitted curve in the direction sought with a large enough effect; inconclusive = small, poorly fitted or top-dose-only effect, or another doubt; inactive = no such curve, though single readings can be large; an effect the other way counts as inactive or inconclusive. Potency is read from the fitted curve at half-maximal effect.

O=C(c1cccs1)N1CCCc2ccccc21 was read as MCF10A rereplic 23%, KB-V1 MDR tox inconclusive, TSG101-PTAP inh -7%, PINK1 expr mod -2%[38.3 µM], KB-3-1 cytotox inactive and SW480 rerep -3%.
Screening Cc1ccc(CSc2nc3c(c(SCC(=O)O)n2)CCCC3)cc1 returned MCF10A rereplic 11%, KB-V1 MDR tox inactive, TSG101-PTAP inh -6%, PINK1 expr mod 5%, KB-3-1 cytotox inactive and SW480 rerep -4%.
Screening COc1ccccc1-n1cnc2cc(NC(=O)c3ccco3)ccc21 returned MCF10A rereplic 0%, KB-V1 MDR tox inconclusive, TSG101-PTAP inh -18%, PINK1 expr mod 11%[38.3 µM], KB-3-1 cytotox inconclusive and SW480 rerep 3%.
O=c1[nH]cnc2c1sc1nc(C(F)F)cc(-c3ccccc3)c12 was read as MCF10A rereplic 0%, KB-V1 MDR tox 12µM*, TSG101-PTAP inh -1%, PINK1 expr mod 1%, KB-3-1 cytotox inconclusive and SW480 rerep inconclusive.
CC1Sc2ccc(S(=O)(=O)N3CCC(C(=O)Nc4cccc(Cl)c4)CC3)cc2NC1=O (centres undefined) was read as MCF10A rereplic 1%, KB-V1 MDR tox inactive, TSG101-PTAP inh 2%, PINK1 expr mod inconclusive, KB-3-1 cytotox 15µM* and SW480 rerep inconclusive.
COc1ccc(-c2[nH]c(-c3cc(OC)c4c(c3)OCO4)nc2-c2ccccc2)cc1 was read as MCF10A rereplic 13µM*, KB-V1 MDR tox inactive, TSG101-PTAP inh -2%, PINK1 expr mod 0%, KB-3-1 cytotox inactive and SW480 rerep -4%.
Screening O=c1c2c(nc3c(-c4ccc(Cl)cc4)c[nH]n13)CCC2 returned MCF10A rereplic 30%, KB-V1 MDR tox 4.6µM*, TSG101-PTAP inh 0%, PINK1 expr mod 2%, KB-3-1 cytotox inconclusive and SW480 rerep inconclusive.
O=C(CCl)Nc1cc(S(=O)(=O)N2CCCCCC2)ccc1Cl was read as MCF10A rereplic inconclusive, KB-V1 MDR tox 12µM*, TSG101-PTAP inh -2%, PINK1 expr mod -2%, KB-3-1 cytotox 13µM* and SW480 rerep inconclusive.
For CCCCc1c(-c2ccccc2OC)ncn1CCc1ccc(Cl)cc1 the results were KB-V1 MDR tox 12µM*, PINK1 expr mod inconclusive and KB-3-1 cytotox inconclusive.
For C=CC(=O)N1C/C(=C/c2ccc(F)cc2)C(=O)/C(=C\c2ccc(F)cc2)C1 the results were MCF10A rereplic inconclusive, KB-V1 MDR tox inactive, TSG101-PTAP inh 1%, PINK1 expr mod -1%, KB-3-1 cytotox inconclusive and SW480 rerep 1.2µM*.
Screening O=[N+]([O-])c1cccc(/C=N/Nc2nccnc2Cl)c1 returned MCF10A rereplic 3%, KB-V1 MDR tox inactive, TSG101-PTAP inh -3%, PINK1 expr mod 5%[38.3 µM], KB-3-1 cytotox inactive and SW480 rerep -3%.
For N#C/C(=C(/O)c1cccc(F)c1)c1nc2ccccc2s1 the results were MCF10A rereplic 11%, KB-V1 MDR tox 2.9µM*, TSG101-PTAP inh -8%, PINK1 expr mod 40µM*, KB-3-1 cytotox 5.8µM* and SW480 rerep -5%.
CC(C)N(C(=O)CSc1nnc(-c2cc3ccccc3cc2O)n1Cc1ccco1)C(C)C was read as MCF10A rereplic 4%, KB-V1 MDR tox 3.3µM*, TSG101-PTAP inh -10%, PINK1 expr mod 2%[38.3 µM], KB-3-1 cytotox 15µM* and SW480 rerep 11%.
